This passage reports binding signal results from article PMC7862700, “An all-to-all approach to the identification of sequence-specific readers for epigenetic DNA modifications on cytosine”.

Holding throughout (assay): DAPPL (digital affinity profiling via proximity ligation, sequencing); 10 mM Tris-HCl pH 7.5, 50 mM NaCl, 1 mM DTT, 4% glycerol, room temperature, 30 min; GST-TFs on glutathione beads, 16-mer random dsDNA library, 0.1% formaldehyde crosslink after washing; high values mean tight binding
The target of test [1] is T1, FEV (Homo sapiens, UniProt Q99581 1-238).
T1 sequence: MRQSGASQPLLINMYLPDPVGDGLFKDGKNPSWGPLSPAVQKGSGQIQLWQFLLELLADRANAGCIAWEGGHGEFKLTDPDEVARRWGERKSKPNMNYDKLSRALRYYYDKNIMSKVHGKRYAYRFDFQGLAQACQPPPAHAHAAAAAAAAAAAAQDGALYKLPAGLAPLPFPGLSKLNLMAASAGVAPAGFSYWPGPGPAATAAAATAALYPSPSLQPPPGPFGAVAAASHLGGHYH
The settings on record: protein: recombinant; tags: N-terminal GST; dsDNA, one strand shown. Summed up:
(§1)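 A tag-only sample was pooled with DNA-barcoded human transcription factors that had been expressed in yeast as GST fusions and captured on glutathione beads. The pools were incubated for 30 min at room temperature with 200 nmole of a random double-stranded 16-mer DNA library in Tris/NaCl/DTT/glycerol buffer, then washed, crosslinked with 0.1% formaldehyde, proximity-ligated (BsaI/T4 ligase, 1 h, 37 °C), PCR-amplified and sequenced on an Illumina NextSeq500. Binding signal is each hexamer's read frequency for a factor divided by its frequency for the tag-only sample.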

Test [2] addresses ETV5 (Homo sapiens, UniProt P41161 1-510). The following applies: protein: recombinant; tags: N-terminal GST; dsDNA, one strand shown. Summed up:
as §1

In test [3] the target is HSF1 (Homo sapiens, UniProt Q00613 1-529). The following applies: protein: recombinant; tags: N-terminal GST; chain copies: 3; dsDNA, one strand shown. In short, it runs like this:
as §1

Test [4] deals with T2, SPIC (Homo sapiens, UniProt Q8N5J4 1-248).
T2 sequence: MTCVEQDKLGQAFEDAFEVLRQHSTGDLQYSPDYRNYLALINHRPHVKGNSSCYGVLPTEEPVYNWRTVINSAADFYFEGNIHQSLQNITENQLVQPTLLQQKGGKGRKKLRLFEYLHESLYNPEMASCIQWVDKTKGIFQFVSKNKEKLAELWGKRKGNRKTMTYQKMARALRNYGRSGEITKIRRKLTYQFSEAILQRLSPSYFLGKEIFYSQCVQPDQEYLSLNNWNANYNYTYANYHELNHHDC
The settings on record: protein: recombinant; tags: N-terminal GST; dsDNA, one strand shown. In short, it runs like this:
as §1

For test [5], the target named is ELF4 (Homo sapiens, UniProt Q99607 1-663). The following applies: protein: recombinant; tags: N-terminal GST; dsDNA, one strand shown. Summed up:
as §1

The target of test [6] is T3, ELK4 (Homo sapiens, UniProt P28324-2 1-405).
T3 sequence: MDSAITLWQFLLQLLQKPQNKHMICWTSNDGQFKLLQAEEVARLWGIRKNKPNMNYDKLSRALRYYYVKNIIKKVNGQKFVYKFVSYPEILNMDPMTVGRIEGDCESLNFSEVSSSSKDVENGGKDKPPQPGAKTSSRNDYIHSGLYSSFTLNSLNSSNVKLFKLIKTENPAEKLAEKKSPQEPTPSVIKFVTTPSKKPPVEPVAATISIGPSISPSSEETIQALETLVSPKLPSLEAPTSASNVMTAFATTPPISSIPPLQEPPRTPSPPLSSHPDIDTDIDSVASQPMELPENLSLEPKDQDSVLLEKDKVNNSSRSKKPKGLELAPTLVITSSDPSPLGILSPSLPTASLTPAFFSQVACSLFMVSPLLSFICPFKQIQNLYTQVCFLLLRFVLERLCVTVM
The settings on record: protein: recombinant; tags: N-terminal GST; dsDNA, one strand shown. In short, it runs like this: as §1

Test [7] concerns the target T4, ETV2 (Homo sapiens, UniProt O00321 1-342).
T4 sequence: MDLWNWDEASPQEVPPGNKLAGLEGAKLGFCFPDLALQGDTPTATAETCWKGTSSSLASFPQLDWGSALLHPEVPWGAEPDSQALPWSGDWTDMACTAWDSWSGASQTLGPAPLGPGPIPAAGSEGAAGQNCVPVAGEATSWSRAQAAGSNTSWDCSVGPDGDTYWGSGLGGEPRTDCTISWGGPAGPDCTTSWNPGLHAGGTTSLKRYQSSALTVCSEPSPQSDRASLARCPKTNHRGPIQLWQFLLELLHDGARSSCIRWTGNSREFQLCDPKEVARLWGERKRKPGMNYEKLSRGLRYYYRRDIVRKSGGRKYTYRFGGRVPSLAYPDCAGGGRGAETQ
The settings on record: protein: recombinant; tags: N-terminal GST; dsDNA, one strand shown. In short, it runs like this: as §1

The target in test [8] is T5, ELF3 (Homo sapiens, UniProt P78545 1-371).
T5 sequence: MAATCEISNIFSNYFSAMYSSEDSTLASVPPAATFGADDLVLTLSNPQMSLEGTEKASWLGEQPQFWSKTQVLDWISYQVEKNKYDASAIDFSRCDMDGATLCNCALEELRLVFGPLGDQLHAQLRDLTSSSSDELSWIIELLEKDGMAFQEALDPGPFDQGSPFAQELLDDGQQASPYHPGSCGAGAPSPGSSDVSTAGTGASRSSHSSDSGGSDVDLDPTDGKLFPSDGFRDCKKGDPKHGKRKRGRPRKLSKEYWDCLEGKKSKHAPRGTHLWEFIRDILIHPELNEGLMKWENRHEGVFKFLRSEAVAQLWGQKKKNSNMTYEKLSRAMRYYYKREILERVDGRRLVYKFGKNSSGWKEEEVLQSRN
The following applies: protein: recombinant; tags: N-terminal GST; dsDNA, one strand shown. In short, it runs like this: as §1

Test [9] deals with CRX (Homo sapiens, UniProt O43186 1-299). The settings on record: protein: recombinant; tags: N-terminal GST; dsDNA, one strand shown. In short, it runs like this: as §1
Test [10] deals with ETV1 (Homo sapiens, UniProt P50549 1-477). The settings on record: protein: recombinant; tags: N-terminal GST; dsDNA, one strand shown. In short, it runs like this: as §1
Test [11] has as its target T6, ERF (Homo sapiens, UniProt P50548 1-548).
T6 sequence: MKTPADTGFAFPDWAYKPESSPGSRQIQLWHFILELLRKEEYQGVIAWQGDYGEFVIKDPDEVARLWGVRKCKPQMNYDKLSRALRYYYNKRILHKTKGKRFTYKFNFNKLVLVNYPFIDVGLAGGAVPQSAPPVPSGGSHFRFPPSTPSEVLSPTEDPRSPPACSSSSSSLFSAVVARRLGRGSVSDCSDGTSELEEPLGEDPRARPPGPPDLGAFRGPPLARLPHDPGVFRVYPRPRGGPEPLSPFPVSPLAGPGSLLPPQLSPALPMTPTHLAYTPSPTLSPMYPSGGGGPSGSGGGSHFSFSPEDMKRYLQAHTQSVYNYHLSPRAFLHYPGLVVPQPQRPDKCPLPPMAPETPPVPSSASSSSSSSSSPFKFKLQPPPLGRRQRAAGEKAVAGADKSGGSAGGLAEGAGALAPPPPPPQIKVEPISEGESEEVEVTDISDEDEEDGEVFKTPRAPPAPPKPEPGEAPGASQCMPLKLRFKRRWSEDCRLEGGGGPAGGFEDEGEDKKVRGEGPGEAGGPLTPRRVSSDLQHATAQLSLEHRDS
The following applies: protein: recombinant; tags: N-terminal GST; dsDNA, one strand shown. Summed up: as §1

Test [12] addresses T7, ETV3L (Homo sapiens, UniProt Q6ZN32 1-361).
T7 sequence: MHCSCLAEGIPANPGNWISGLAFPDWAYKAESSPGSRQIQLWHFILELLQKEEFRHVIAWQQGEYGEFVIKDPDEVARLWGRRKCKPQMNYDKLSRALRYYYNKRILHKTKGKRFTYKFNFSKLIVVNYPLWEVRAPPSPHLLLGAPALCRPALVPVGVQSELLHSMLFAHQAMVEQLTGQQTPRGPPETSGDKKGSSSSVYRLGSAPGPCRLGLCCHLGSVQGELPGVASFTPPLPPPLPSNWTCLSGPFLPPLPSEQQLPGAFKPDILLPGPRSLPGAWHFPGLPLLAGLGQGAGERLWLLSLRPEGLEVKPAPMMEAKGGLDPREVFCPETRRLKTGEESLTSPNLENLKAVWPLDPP
The following applies: protein: recombinant; tags: N-terminal GST; dsDNA, one strand shown. In short, it runs like this: as §1

Test [13] has as its target T8, ETS2 (Homo sapiens, UniProt P15036 1-469).
T8 sequence: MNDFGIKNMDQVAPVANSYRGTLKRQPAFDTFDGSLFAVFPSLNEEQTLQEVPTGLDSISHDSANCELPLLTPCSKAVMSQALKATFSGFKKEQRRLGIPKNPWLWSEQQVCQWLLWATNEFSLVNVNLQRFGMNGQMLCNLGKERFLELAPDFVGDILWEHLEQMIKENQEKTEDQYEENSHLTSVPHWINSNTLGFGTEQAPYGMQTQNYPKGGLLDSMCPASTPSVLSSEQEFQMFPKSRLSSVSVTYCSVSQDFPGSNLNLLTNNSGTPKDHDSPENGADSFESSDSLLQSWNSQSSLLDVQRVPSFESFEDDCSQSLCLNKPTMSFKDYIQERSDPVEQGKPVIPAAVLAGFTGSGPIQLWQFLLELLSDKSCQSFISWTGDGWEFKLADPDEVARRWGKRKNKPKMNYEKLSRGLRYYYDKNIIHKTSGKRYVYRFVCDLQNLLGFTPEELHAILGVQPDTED
The settings on record: protein: recombinant; tags: N-terminal GST; dsDNA, one strand shown. In short, it runs like this: as §1

Test [14] has as its target T9, SPDEF (Homo sapiens, UniProt O95238 1-335).
T9 sequence: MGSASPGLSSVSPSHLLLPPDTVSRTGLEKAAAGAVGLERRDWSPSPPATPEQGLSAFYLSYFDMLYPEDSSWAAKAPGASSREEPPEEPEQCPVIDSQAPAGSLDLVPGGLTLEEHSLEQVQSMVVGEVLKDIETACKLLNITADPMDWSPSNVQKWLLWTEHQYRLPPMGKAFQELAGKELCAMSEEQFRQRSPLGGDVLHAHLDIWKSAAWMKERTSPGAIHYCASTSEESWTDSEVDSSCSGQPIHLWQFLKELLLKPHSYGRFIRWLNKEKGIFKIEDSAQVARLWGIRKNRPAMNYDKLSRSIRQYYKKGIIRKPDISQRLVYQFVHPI
The following applies: protein: recombinant; tags: N-terminal GST; dsDNA, one strand shown. Summed up:
as §1

For test [15], the target named is T10, ETV7 (Homo sapiens, UniProt Q9Y603 1-341).
T10 sequence: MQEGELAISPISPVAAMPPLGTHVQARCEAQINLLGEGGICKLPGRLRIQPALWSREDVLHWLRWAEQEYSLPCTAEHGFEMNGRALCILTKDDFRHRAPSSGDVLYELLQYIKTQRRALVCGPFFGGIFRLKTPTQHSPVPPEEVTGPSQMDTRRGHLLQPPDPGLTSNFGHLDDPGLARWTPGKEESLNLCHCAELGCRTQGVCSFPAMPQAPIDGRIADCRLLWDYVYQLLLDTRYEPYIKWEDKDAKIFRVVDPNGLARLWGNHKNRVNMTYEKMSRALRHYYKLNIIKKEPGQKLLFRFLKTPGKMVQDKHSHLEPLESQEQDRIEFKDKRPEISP
The settings on record: protein: recombinant; tags: N-terminal GST; dsDNA, one strand shown. Summed up:
as §1

The target of test [16] is T11, ELF5 (Homo sapiens, UniProt Q9UKW6-2 1-255).
T11 sequence: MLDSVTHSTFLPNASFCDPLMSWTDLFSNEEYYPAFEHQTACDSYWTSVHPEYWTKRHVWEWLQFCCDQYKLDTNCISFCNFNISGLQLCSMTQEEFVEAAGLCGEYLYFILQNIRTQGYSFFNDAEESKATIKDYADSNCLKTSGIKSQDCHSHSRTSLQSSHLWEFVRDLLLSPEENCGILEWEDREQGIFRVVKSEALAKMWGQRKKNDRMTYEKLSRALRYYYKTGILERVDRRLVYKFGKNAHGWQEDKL
The settings on record: protein: recombinant; tags: N-terminal GST; dsDNA, one strand shown. Summed up:
as §1

In test [17] the target is T12, ETV3 (Homo sapiens, UniProt P41162-2 1-143).
T12 sequence: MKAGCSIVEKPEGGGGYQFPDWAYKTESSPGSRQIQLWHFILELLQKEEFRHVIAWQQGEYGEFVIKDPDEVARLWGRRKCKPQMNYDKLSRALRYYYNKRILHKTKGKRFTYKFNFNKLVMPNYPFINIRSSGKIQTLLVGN
The following applies: protein: recombinant; tags: N-terminal GST; dsDNA, one strand shown. In short, it runs like this: as §1

Test [18] concerns the target ETV6 (Homo sapiens, UniProt P41212 1-452). The settings on record: protein: recombinant; tags: N-terminal GST; dsDNA, one strand shown. In short, it runs like this: as §1

ELF4, sequence (Q99607 whole entry): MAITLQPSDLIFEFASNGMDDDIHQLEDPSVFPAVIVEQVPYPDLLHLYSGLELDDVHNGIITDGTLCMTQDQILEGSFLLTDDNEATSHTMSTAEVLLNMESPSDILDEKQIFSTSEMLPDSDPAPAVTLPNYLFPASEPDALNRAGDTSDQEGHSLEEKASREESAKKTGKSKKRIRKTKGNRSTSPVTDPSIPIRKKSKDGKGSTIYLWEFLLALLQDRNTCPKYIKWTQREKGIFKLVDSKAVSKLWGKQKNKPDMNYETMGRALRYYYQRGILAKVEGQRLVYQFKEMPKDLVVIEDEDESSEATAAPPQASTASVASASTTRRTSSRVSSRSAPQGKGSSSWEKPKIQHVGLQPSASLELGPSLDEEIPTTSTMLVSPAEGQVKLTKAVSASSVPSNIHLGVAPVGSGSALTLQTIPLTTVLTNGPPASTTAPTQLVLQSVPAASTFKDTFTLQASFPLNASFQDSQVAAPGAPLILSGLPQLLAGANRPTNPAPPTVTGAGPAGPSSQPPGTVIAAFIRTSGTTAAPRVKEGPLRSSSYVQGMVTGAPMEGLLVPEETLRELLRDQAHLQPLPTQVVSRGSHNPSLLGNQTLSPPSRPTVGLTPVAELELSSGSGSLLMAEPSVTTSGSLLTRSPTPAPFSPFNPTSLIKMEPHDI
HSF1, sequence (Q00613 whole entry): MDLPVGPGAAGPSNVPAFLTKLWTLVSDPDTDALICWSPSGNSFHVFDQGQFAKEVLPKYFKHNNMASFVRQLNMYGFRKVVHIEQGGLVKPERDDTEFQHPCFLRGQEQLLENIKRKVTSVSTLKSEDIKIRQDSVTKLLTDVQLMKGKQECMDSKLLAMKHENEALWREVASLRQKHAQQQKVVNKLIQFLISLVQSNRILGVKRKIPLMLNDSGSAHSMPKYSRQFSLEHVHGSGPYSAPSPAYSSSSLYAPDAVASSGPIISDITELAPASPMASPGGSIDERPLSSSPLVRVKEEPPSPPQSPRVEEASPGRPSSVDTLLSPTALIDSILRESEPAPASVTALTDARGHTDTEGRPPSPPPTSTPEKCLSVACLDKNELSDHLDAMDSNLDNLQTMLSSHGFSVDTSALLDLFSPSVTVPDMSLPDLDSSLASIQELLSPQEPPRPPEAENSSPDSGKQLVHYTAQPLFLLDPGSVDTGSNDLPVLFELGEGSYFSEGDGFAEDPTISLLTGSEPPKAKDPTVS
ETV1, sequence (P50549 whole entry): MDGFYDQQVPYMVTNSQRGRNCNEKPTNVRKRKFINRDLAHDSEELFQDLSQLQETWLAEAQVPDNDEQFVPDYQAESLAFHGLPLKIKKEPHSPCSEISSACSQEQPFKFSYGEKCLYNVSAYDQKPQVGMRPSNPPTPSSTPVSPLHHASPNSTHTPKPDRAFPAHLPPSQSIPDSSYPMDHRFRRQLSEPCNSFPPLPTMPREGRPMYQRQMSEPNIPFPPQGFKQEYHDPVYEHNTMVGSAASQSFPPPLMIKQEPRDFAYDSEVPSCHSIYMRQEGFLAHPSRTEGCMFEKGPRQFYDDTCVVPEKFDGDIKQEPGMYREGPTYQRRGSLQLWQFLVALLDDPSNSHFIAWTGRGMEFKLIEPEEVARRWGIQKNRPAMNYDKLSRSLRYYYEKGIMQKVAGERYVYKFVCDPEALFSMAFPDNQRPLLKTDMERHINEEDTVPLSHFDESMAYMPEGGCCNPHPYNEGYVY
ETV5, sequence (P41161 whole entry): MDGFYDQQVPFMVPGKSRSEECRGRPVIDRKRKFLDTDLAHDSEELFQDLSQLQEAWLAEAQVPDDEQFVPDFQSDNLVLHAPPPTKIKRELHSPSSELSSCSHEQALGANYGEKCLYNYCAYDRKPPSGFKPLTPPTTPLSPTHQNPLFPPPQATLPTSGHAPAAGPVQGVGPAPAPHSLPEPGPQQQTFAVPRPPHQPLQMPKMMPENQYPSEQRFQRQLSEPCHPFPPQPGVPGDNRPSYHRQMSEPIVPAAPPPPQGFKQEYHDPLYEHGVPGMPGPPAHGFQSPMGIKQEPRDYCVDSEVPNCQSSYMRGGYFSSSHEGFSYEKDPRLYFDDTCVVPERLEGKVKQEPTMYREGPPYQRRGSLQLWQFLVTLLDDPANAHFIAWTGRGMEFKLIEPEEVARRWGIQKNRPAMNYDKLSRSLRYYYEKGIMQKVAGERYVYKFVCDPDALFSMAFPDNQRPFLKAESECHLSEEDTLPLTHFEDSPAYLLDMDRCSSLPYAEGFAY
ETV6, sequence (P41212 whole entry): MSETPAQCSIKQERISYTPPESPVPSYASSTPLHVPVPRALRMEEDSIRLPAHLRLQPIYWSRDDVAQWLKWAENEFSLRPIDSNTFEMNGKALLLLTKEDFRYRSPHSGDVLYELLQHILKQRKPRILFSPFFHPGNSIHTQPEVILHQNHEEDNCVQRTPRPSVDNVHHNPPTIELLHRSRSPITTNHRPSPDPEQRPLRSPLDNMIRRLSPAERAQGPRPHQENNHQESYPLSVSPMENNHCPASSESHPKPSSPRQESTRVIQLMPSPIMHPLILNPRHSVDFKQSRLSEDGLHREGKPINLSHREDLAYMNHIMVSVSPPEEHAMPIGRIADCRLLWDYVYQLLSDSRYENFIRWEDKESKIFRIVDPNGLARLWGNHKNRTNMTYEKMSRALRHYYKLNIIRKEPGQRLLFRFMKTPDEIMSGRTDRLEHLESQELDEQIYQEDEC
CRX, sequence (O43186 whole entry): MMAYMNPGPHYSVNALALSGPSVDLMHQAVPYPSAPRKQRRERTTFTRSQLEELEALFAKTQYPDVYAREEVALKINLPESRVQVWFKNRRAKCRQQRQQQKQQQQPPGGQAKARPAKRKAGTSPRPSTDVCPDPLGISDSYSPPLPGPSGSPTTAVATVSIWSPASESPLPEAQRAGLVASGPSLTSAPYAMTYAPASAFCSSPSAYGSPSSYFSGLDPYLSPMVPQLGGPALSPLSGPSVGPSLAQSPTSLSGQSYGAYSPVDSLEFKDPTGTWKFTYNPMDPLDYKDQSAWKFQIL

With ATAACA, the binding signal in [1] was 1.28 fold enrichment (6-mer frequency, TF over GST control); in test [2] it was 1.25 fold enrichment (6-mer frequency, TF over GST control); in test [3], 1.2 fold enrichment (6-mer frequency, TF over GST control); in [4], 1.31 fold enrichment (6-mer frequency, TF over GST control); in test [5], 1.28 fold enrichment (6-mer frequency, TF over GST control); in [6] it was 1.2 fold enrichment (6-mer frequency, TF over GST control). Further, the binding signal is 1.28 fold enrichment (6-mer frequency, TF over GST control) in test [7]; 1.21 fold enrichment (6-mer frequency, TF over GST control) in [8]; 1.39 fold enrichment (6-mer frequency, TF over GST control) in [9]; 1.24 fold enrichment (6-mer frequency, TF over GST control) in test [10]; 1.31 fold enrichment (6-mer frequency, TF over GST control) in [11]; 1.28 fold enrichment (6-mer frequency, TF over GST control) in [12]. Moreover, the binding signal in test [13] is 1.27 fold enrichment (6-mer frequency, TF over GST control); in [14], 1.21 fold enrichment (6-mer frequency, TF over GST control); in test [15] it was 1.32 fold enrichment (6-mer frequency, TF over GST control); in [16], 1.28 fold enrichment (6-mer frequency, TF over GST control); in [17] it was 1.2 fold enrichment (6-mer frequency, TF over GST control); in test [18], 1.26 fold enrichment (6-mer frequency, TF over GST control).
